Test results taken from PubChem BioAssay.
The source made the active and inactive calls.

Tests used:
[1] = optical density shifts of acrAB sulA E. coli – strain DRC41, OD650, 48 h, E. coli filamentation inducer project, primary screen (AID 1152); conditions: higher = more signal, called active from +8 up or from −8 down;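 further: E. coli MC1000 strain DRC41 lacking acrAB efflux pump and sulA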
[2] = probe aLefty1 binding on compound microarray – biochemical, small-molecule microarray, 635/667 nm fluorescence, primary screen (AID 1153); conditions: higher = more signal;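 further: score merges spot fluorescence with signal-to-noise ratio from the scanned slide images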
[3] = plasmodial surface anion channel blockers, osmotic lysis – cell-based, P. falciparum Indochina, OD700, 1 h, primary screen (AID 1154); conditions: P. falciparum Indochina infected RBC osmotic lysis, higher = more signal, called active from +8 up or from −8 down
[4] = plasmodial surface anion channel blockers, osmotic lysis – cell-based, P. falciparum Indochina, OD700, 2 h, primary screen (AID 1155);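 further: lysis reports solute entry through the parasite surface anion channel PSAC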; conditions: P. falciparum Indochina infected erythrocytes, higher = more signal, called active from +8 up or from −8 down
[5] = changes in parasitized red cell lysis, either direction – P. falciparum Indochina, OD700, 3 h, PSAC antagonist project, primary screen (AID 1156); conditions: P. falciparum-infected erythrocytes, osmotic lysis, higher = more signal, called active from +8 up or from −8 down
[6] = plasmodial surface anion channel blockers, osmotic lysis – cell-based, P. falciparum Indochina, OD700, 18 h, primary screen (AID 1157); conditions: P. falciparum Indochina infected erythrocytes, osmotic lysis OD700, 18 h; higher = more signal, called active from +8 up or from −8 down
[7] = S6 kinase pathway phospho-S6 level changes – cell-based, A549, cytoblot, luminescence, serum-stimulated, primary screen (AID 1158); conditions: 5 h, higher = more signal;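 further: serum-stimulated A549 lung adenocarcinoma cells; signal is phosphorylated S6 detected by cytoblot immunostaining with HRP secondary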
[8] = target: NADPH oxidase 2 (Homo sapiens) (UniProt P04839); assay: compounds shifting NOX2 Amplex Red fluorescence – cell-based, HEK293-NOX2, PMA-stimulated, NOX inhibitor project, primary screen (AID 1159); conditions: 45 min, higher = more signal, called active from +8 up or from −8 down; further: test concentration not given here
[9] = target: NADPH oxidase 4 (Homo sapiens) (UniProt Q9NPH5); assay: compounds shifting NOX4 Amplex Red fluorescence – cell-based, HEK293-NOX4, tetracycline-induced, NOX inhibitor project, primary screen (AID 1160); conditions: HEK293-NOX4, Amplex Red H2O2 fluorescence, 45 min; higher = more signal, called active from +8 up or from −8 down
[10] = target: NADPH oxidase 5 (Homo sapiens) (UniProt Q96PH1); assay: compounds shifting NOX5 Amplex Red fluorescence – cell-based, HEK293-NOX5, NOX inhibitor project, primary screen (AID 1161); conditions: HEK293-NOX5, ionomycin, 45 min, higher = more signal
[11] = compound effects on lung adenocarcinoma cell viability – A549, calcein-AM fluorescence, 48 h, basal, profiling panel (AID 1162); conditions: higher = more signal; further: test concentration not given here
[12] = compound effects on differentiated 3T3-L1 adipocyte viability – cell-based, 3T3-L1 adipocytes, calcein-AM fluorescence, 48 h, basal, profiling panel (AID 1163); conditions: 3T3-L1 adipocytes viability, higher = more signal; further: test concentration not given here
[13] = compound effects on hepatocellular carcinoma cell viability – HepG2, calcein-AM fluorescence, 48 h, basal, profiling panel (AID 1164); conditions: higher = more signal; further: test concentration not given here
[14] = compound effects on multiple myeloma cell viability – MM1S, calcein-AM fluorescence, 48 h, basal, profiling panel (AID 1165); conditions: higher = more signal; further: test concentration not given here
[15] = calcein-AM signal in unstimulated myeloma cells – cell-based, calcein-AM fluorescence, 48 h, PK04 Diversity Set, profiling panel (AID 1166); conditions: RPMI8226 myeloma viability, higher = more signal;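 further: cells grown under basal conditions without added stimulus; test concentration not given here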
[16] = JC-1 mitochondrial signal, unstimulated HepG2 cells – cell-based, JC-1 fluorescence, 24 h, 100 nL compound, profiling panel (AID 1167); conditions: HepG2 mitochondrial potential, higher = more signal; further: test concentration not given here
[17] = JC-1 mitochondrial signal, unstimulated adipocytes – cell-based, JC-1 fluorescence, 3T3-L1 adipocytes, 24 h, 100 nL compound, profiling panel (AID 1168); conditions: JC-1 mitochondrial fluorescence, higher = more signal, called active from +8 up or from −8 down; further: test concentration not given here
[18] = JC-1 mitochondrial signal, unstimulated myeloma cells – cell-based, JC-1 fluorescence, RPMI8226, 24 h, 100 nL compound, profiling panel (AID 1169); conditions: JC-1 mitochondrial potential fluorescence, higher = more signal; further: test concentration not given here
[19] = JC-1 mitochondrial signal, unstimulated MM1S myeloma – cell-based, JC-1 fluorescence, 24 h, 100 nL compound, profiling panel (AID 1170); conditions: MM1S mitochondrial potential, higher = more signal; further: test concentration not given here
[20] = resazurin metabolic signal in A549 cells – cell-based, resazurin fluorescence, 24 h, PK04 Diversity Set, profiling panel (AID 1171); conditions: A549 viability, higher = more signal, called active from +8 up or from −8 down; further: test concentration not given here

Sequence of NADPH oxidase 4 (Homo sapiens) (Q9NPH5 whole entry, looked up): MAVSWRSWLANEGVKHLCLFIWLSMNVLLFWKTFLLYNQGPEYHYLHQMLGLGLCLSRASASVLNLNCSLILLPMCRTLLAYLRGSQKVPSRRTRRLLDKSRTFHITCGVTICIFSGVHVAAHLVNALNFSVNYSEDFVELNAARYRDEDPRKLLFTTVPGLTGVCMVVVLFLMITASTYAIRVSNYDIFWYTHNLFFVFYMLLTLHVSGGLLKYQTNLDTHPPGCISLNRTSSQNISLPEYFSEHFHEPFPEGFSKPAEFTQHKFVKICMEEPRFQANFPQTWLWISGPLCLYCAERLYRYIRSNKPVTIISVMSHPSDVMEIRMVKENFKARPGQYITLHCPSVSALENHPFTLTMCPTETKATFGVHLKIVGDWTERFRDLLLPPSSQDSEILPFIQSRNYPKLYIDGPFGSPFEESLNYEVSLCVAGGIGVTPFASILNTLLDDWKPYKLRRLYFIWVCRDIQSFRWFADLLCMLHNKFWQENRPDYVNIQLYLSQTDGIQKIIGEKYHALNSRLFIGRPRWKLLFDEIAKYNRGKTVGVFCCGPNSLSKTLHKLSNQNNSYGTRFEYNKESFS
Sequence of NADPH oxidase 5 (Homo sapiens) (Q96PH1 whole entry, looked up): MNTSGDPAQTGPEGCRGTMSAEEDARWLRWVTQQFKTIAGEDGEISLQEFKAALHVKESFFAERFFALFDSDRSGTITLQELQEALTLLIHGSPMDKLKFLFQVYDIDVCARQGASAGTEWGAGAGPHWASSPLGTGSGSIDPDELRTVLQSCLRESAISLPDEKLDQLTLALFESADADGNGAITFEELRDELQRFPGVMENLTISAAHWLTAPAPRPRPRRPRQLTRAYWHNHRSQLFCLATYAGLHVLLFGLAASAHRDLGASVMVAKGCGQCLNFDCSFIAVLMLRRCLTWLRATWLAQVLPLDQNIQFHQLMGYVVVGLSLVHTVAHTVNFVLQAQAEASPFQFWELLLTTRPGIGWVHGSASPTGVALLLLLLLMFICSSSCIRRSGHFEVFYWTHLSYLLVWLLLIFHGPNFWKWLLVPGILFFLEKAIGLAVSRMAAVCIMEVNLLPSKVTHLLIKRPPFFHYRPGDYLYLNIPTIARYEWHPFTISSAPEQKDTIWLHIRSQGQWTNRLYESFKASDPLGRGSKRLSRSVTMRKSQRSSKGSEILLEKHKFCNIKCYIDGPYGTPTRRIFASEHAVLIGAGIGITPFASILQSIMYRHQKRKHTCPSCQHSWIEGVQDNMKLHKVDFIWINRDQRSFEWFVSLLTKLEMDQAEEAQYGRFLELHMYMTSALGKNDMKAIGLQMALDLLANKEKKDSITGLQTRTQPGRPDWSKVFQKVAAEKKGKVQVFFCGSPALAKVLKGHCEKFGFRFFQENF
Sequence of NADPH oxidase 2 (Homo sapiens) (P04839 whole entry, looked up): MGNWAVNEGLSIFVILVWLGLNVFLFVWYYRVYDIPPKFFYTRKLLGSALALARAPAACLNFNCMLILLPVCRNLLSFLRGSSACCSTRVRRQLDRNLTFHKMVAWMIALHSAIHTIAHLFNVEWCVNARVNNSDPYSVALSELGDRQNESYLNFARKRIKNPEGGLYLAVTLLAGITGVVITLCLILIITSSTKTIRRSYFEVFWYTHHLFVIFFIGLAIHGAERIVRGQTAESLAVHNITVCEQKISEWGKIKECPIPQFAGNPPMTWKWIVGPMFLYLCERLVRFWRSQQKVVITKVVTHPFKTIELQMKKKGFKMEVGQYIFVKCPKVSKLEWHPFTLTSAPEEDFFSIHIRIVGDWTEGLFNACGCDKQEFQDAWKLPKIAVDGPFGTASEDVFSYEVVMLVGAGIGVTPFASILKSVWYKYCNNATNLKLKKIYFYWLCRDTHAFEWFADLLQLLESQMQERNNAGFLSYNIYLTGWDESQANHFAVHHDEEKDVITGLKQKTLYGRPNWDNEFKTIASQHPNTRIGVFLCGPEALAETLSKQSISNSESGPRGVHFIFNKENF

SMILES	z-score [1]	composite z-score [2]	z-score [3]	z-score [4]	z-score [5]	z-score [6]	z-score [7]	z-score [8]	z-score [9]	z-score [10]	z-score [11]	z-score [12]	z-score [13]	z-score [14]	z-score [15]	z-score [16]	z-score [17]	z-score [18]	z-score [19]	z-score [20]
CN1C(=O)C2C=CC(C(O)c3ccccc3)N(N(c3ccccc3)c3ccccc3)C2C1=O (stereo not given)	-0.84 (inactive)	0.267	0.581 (inactive)	0.693 (inactive)	-0.284 (inactive)	0.9 (inactive)	-0.809	-1.19 (inactive)	-0.586 (inactive)	0.121	-0.948	-0.669	-0.373	0.0913	-0.383	-0.885	-0.791 (inactive)	0.538	0.102	-0.166 (inactive)
COc1ccc(/C=C/C=O)cc1	0.0676 (inactive)	0.11	-0.0134 (inactive)	-0.113 (inactive)	0.392 (inactive)	0.0327 (inactive)	-0.416	-0.721 (inactive)	-0.379 (inactive)	0.589	0.637	-0.243	0.0562	0.418	-1.22	0.555	0.754 (inactive)	-0.464	-0.0737	-0.925 (inactive)
CC(C)N1C(=O)c2ccccc2[C@](C)(C(=O)NCCN2CCOCC2)[C@@H]1c1ccc(CO)cc1	-0.469 (inactive)	0.0451	2.19 (inactive)	0.0259 (inactive)	0.914 (inactive)	0.426 (inactive)	-0.522	1.05 (inactive)	0.627 (inactive)	0.283	-0.291	-0.748	0.458	-1.69	0.0409	0.916	-0.537 (inactive)	1	-0.0545	0.0569 (inactive)
CC[C@@H]1C=C(C(=O)O)[C@H](c2ccc(Br)cc2)N1S(=O)(=O)c1ccc(C)cc1	-0.467 (inactive)	-0.0989	0.471 (inactive)	1.06 (inactive)	-0.187 (inactive)	0.658 (inactive)	-0.283	0.451 (inactive)	-0.117 (inactive)	0.379	-0.646	-0.506	-0.586	-0.314	-1.13	-0.131	-0.258 (inactive)	-0.0108	-0.82	-0.472 (inactive)
CN(C)C(=O)[C@@]1(CCS(=O)(=O)c2ccccc2)COC(c2ccc(OCCCO)cc2)=N1	0.276 (inactive)	0.0244	25.6 (active)	8.3 (active)	1.69 (inactive)	1.26 (inactive)	0.313	-2.71 (inactive)	0.265 (inactive)	-0.621	-0.245	-0.0285	-1.28	-2.08	-2.36	-1.09	-0.0809 (inactive)	-0.476	-1.49	-2.54 (inactive)
C=CCN1C(=O)[C@]2(O[C@H](CCn3cc([C@H](O)c4ccccc4)nn3)[C@@H]([Si](C)(C)c3ccc(OC)cc3)[C@@H]2C)c2ccccc21	-0.554 (inactive)	-0.0099	4.6 (inactive)	1.02 (inactive)	0.914 (inactive)	0.843 (inactive)	0.256	0.952 (inactive)	0.055 (inactive)	-0.251	-0.366	0.76	-1.85	-2.65	-4.3	-0.97	0.203 (inactive)	-0.953	-2.26	-1.75 (inactive)
CC(C)C[C@@H]1NC(=O)[C@H](C(C)C)NC(=O)[C@@]23C(=O)N[C@@H](Cc4ccccc4)C2[C@H](C)[C@@]2(C)O[C@H]2C3/C=C/CC/C=C/CNC1=O (stereo not given in full)	-0.62 (inactive)	0.131	4.9 (inactive)	0.538 (inactive)	0.841 (inactive)	0.771 (inactive)	0.116	-0.159 (inactive)	0.338 (inactive)	-0.477	-0.642	1.39	-0.504	-0.359	-0.789	-0.0491	-0.321 (inactive)	0.0651	1.72	0.612 (inactive)
CC1CC/C=C\[C@H]2OC34C=CCN(C(C)(C)C)C(=O)[C@H]3N(CCO)C(=O)[C@@H]4C2C(=O)O1 (stereo not given in full)	0.583 (inactive)	-0.0611	2.16 (inactive)	0.518 (inactive)	-0.474 (inactive)	0.31 (inactive)	0.615	1.36 (inactive)	0.126 (inactive)	2.57	-0.986	1.09	-0.593	1.16	-0.197	-0.669	-0.354 (inactive)	-0.0147	0.927	0.283 (inactive)
